Data reported in PubChem BioAssay.
Values joined by “and” are separate entries in the source; they are usually repeats but may differ in a detail not shown here. Equal values may be shown once. Active and inactive are the calls of the source.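 How the source made its calls, unless noted: active means mean z-score across replicates of 1.96 or higher in either the MELAS or the Rieske mutant cell line; inactive means the rest.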

Tests used:
[1] = hESC survival regulators, cell-based (AID 493140; call rule not given here;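 further: cells exposed to compounds for four days before counting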); conditions: human embryonic stem cell survival screen; stronger effect = higher value
[2] = liver-stage malaria parasite growth inhibition, primary screen, cell-based, HepG2, luciferase luminescence, HepG2 viability (AID 624349; in the data active means parasite load remaining mostly below about 12%, no sharp cut-off; inactive means mostly above about 10%;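 further: 100% = mean of DMSO negative control wells on the same plate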); conditions: P. berghei liver stage in HepG2, luciferase luminescence, concentration not given here; parasite load remaining: stronger effect = lower value; viability: measured here: HepG2 viability without parasites
[3] = stimulators of nuclear beta-catenin in C2C12, primary screen, imaging, WNT3A-conditioned medium, mouse C2C12, NPC library (AID 1117326; in the data active means nuclear beta-catenin stimulation mostly above about 4.2%, no sharp cut-off; inactive means mostly below about 10%); conditions: stronger effect = higher value
[4] = stimulators of insulin release from INS-1E, primary screen, cell-based, 5 mM glucose, NPC library (AID 1117329;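 active means compound raises insulin release from rat beta cells at 5 mM glucose, no numeric limit stated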); conditions: rat INS-1E insulin secretion, at 10 µM, stronger effect = higher value
[5] = growth inhibition of GSK3B-pretreated HCT116 cells – cell-based, CellTiter-Glo, 0.2 to 20 µM (AID 1117336;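 active means compounds lowering colon cancer cell viability after pretreatment blocking the GSK3B kinase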); conditions: HCT116 viability after GSK3B inhibitor, at 20 µM, stronger effect = higher value
[6] = inhibition of endothelial tube formation, primary screen, imaging, VEGF stimulated, CD31 staining, tube area, NPC library (AID 1117340;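 active means compound that reduces growth-factor-driven endothelial tube area in a mixed cell culture, no cutoff stated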); conditions: VEGF-stimulated ADSC/ECFC co-culture, at 10 µM, stronger effect = higher value
[7] = glucagon-like peptide 1 release enhancers, primary assay, NCI-H716 cell line, NPC library (AID 1117341;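 active means compound raises GLP1 secretion from the human gut endocrine cells, with no numeric limit stated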); conditions: NCI-H716 cells, at 10 µM, stronger effect = higher value
[8] = HCT116 colon cancer cell growth inhibition, primary screen, CellTiter-Glo luminescence, NPC library (AID 1117342;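 active means compounds that lower survival of HCT116 colon cancer cells in the luminescence readout, no numeric limit stated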); conditions: at 20 µM (top of the series)
[9] = CellTiter-Glo luminescent readout of SW480 viability loss, NPC library primary (AID 1117343;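 active means compounds that lower viability of the colon cancer cells in the luminescence readout, with no numeric limit stated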); conditions: CellTiter-Glo luminescence; at 20 µM (top of the series)
[10] = decreased DLD-1 cellular survival, CellTiter-Glo luminescent readout, NPC compound collection, primary HTS (AID 1117346;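 active means compounds that lower survival of DLD-1 colon cancer cells in the luminescence readout, no cutoff given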); conditions: DLD-1 viability, CellTiter-Glo luminescence; at 20 µM (top of the series)
[11] = differential killing of epithelial or mesenchymal cells, primary screen, imaging, PC-3E GFP, TEM4-18 mCherry, co-culture (AID 1345086;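 active means compounds killing one labelled cell type while sparing the other, by normalised counts and ratio limits, not self-fluorescent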;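 on all read-outs here: cells exposed to compound for 72 h before imaging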;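 on red/green cell ratio (normalised): normalised mesenchymal count divided by normalised epithelial count so high means epithelial killing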); conditions: imaging cell counts, at 1 µM; for red/green cell ratio (normalised): actives lie on both sides
[12] = system: Aerobactin synthetase IucA (Klebsiella pneumoniae hvKP1); assay: Biochemical IucA enzyme inhibition primary screen of the Spectrum library (AID 1346200; call rule not given here;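 further: 100% = wells without compound and 0% = wells lacking enzyme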); conditions: malachite green pyrophosphate, A620, at 8 µM, stronger effect = lower value
[13] = survival rescue of mitochondrial mutant cells in low glucose, primary screen, MELAS cybrids, Rieske KO mouse fibroblasts, CellTiter-Glo (AID 1508586);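 further: z relative to plate mean and SD of compound and empty wells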
[14] = target: NAD(+) hydrolase SARM1 (Homo sapiens) (UniProt Q6SZW1); assay: SARM1 TIR NADase inhibitors, cell lysate, NAD-Glo luminescence (AID 1508614;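 active means compound whose remaining NAD level is above about 45 nM, limit read from the data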); conditions: SAM-TIR HEK293T lysate NADase, at 1 µM, stronger effect = higher value
Chain of NAD(+) hydrolase SARM1 (Homo sapiens) (Q6SZW1 whole entry, looked up, the tested form may be a part): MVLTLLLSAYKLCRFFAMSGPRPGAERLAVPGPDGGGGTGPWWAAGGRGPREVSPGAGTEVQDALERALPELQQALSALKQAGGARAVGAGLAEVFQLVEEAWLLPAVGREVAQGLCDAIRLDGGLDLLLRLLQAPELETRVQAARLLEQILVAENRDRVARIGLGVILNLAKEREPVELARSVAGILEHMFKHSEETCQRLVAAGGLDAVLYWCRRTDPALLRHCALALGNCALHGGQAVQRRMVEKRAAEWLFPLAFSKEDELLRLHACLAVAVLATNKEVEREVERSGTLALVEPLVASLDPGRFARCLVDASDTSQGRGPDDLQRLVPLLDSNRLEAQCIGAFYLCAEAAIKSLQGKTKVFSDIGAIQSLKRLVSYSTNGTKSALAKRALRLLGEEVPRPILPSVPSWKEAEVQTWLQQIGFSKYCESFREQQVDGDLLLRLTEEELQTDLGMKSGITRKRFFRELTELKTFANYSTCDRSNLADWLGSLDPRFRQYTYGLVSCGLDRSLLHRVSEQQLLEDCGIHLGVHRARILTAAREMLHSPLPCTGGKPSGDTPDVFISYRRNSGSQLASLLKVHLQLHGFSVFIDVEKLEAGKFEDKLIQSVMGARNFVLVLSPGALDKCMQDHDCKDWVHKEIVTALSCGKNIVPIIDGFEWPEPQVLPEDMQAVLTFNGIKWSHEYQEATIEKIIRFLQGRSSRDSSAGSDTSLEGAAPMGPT

[15] = target: Mitogen-activated protein kinase 7 (Homo sapiens) (UniProt Q13164); assay: ERK5 transactivation activators in reporter cells, primary screen, cell-based, HTS (AID 1508626;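 active means luciferase signal above three times the same-plate solvent-only control wells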;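 further: luciferase driven by Gal4-ERK5 fusion binding five Gal4 sites before minimal TATA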); conditions: HeLa Gal4-ERK5 transactivation, 18 h, at 5 µM, stronger effect = higher value
Chain of Mitogen-activated protein kinase 7 (Homo sapiens) (Q13164 whole entry, looked up, the tested form may be a part): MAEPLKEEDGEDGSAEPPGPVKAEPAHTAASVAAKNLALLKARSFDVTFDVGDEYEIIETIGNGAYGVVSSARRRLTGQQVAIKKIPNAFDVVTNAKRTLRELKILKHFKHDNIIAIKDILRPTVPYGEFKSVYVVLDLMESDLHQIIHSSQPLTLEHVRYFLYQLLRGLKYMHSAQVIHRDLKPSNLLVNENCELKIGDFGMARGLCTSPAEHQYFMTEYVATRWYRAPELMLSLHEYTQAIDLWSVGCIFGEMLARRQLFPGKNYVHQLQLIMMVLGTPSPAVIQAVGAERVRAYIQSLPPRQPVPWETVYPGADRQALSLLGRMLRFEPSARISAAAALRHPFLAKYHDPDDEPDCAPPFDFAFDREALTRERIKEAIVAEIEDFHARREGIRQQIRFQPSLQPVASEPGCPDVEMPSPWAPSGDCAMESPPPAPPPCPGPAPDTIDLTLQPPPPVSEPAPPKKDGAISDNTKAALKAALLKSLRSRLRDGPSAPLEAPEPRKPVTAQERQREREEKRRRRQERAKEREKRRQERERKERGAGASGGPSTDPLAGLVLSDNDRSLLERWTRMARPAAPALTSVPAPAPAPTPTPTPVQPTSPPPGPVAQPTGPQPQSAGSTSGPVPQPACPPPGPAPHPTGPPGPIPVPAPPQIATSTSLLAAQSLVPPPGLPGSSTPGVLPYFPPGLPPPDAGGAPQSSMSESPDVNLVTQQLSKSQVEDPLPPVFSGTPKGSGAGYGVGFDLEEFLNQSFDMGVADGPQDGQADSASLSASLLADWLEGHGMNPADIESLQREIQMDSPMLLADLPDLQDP

[16] = viability rescue of complex I mutant cybrids, primary screen, cell-based, galactose medium, ATP luminescence (AID 1645843;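 active means z-score of at least 1.8 in each of two replicates, scored against plate mean and spread of sample wells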;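 further: positive z means more ATP and so rescue of galactose-driven cybrid death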); conditions: complex I mutant cybrid cells, 72 h, stronger effect = higher value
[17] = sensitizers of A549 cells to miR-34 induction, primary screen, imaging, A549 dox-inducible miR-34, nuclei and caspase counts (AID 1347080;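 active means compounds whose cell count with miR-34 switched on is under 0.7 times the count with it off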); conditions: A549 miR-34 inducible, Hoechst nuclei count, 48 h
[18] = target: 6-phosphogluconate dehydrogenase, decarboxylating (Homo sapiens) (UniProt P52209); assay: 6PGD enzyme inhibitors, primary screen, biochemical, human, recombinant enzyme, NADPH absorbance (AID 1159550;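 active means at least 20% inhibition of 6-phosphogluconate dehydrogenase activity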); conditions: recombinant 6PGD, NADPH absorbance 341 nm; at 10 µM; stronger effect = higher value
Chain of 6-phosphogluconate dehydrogenase, decarboxylating (Homo sapiens) (P52209 whole entry, looked up): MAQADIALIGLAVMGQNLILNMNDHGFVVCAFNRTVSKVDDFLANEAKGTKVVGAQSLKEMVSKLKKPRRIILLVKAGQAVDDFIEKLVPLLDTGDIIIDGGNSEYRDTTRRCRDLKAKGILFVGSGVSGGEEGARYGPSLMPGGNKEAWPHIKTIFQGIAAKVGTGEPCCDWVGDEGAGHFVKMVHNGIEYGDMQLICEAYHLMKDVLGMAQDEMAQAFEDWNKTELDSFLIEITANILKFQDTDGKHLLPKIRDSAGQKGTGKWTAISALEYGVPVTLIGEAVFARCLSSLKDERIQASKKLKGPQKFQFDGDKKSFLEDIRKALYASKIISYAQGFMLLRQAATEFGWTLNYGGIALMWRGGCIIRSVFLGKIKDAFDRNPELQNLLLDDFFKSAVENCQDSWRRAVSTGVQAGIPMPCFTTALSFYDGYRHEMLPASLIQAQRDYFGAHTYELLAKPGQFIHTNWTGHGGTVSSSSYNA

[19] = measured here: epithelial PC-3E GFP cell survival
[20] = measured here: mesenchymal TEM4-18 mCherry cell survival
[21] = MELAS cybrid survival, CellTiter-Glo 48 h, stronger effect = higher value
[22] = Rieske KO mouse fibroblast survival, CellTiter-Glo 72 h
[23] = measured here: relative caspase fold change +Dox/-Dox
[24] = measured here: total cells with miR-34 induction, stronger effect = lower value
[25] = measured here: total cells without miR-34 induction

Compound: O=P1(NCCCl)OCCCN1CCCl (configuration not stated)
- survival [1]: 3.83 (inactive)
- parasite load remaining [2]: 91% (inactive) and 76.7% (inactive) and 18.8% (inactive)
- viability [2]: 94% and 95.7% and 66%
- nuclear beta-catenin stimulation ([3]; at 10 µM): 1.1% (inactive)
- nuclear beta-catenin stimulation ([3]; stimulation, at 2 µM): 0.8%
- insulin secretion stimulation [4]: 2.9% (inactive)
- viability decrease [5]: -25.5% (inactive)
- tube area decrease [6]: 9.8% (inactive)
- GLP1 secretion stimulation [7]: -0.1% (inactive)
- inhibition of viability [8]: 7.23% (inactive)
- viability decrease (inhibition) [9]: -16.8% (inactive)
- viability decrease (inhibition) [10]: -5.2% (inactive)
- red/green cell ratio (normalised) [11]: 1.03 (inactive)
- normalised cell number [11, 19]: 1.08
- normalised cell number [11, 20]: 1.11
- activity remaining [12]: 114% (inactive)
- z-score [13, 21]: -0.402 (inactive) and 0.719 (inactive) and 0.667 (inactive)
- z-score [13, 22]: -0.0632 and -0.341 and -0.186
- remaining NAD [14]: 10 nM (inactive)
- luciferase signal [15]: 44 AU (inactive)
- z-score [16]: 0.08 (inactive)

Compound: CNCC(O)c1ccc(O)cc1 (configuration not stated)
- survival [1]: 2.92 (inactive)
- parasite load remaining [2]: 81.5% (inactive) and 59.8% (inactive)
- viability [2]: 69.8% and 68.9%
- nuclear beta-catenin stimulation ([3]; at 10 µM): -0.1% (inactive)
- nuclear beta-catenin stimulation ([3]; stimulation, at 2 µM): -2.7%
- insulin secretion stimulation [4]: 0.25% (inactive)
- viability decrease [5]: 14.7% (inactive)
- tube area decrease [6]: -15.1% (inactive)
- GLP1 secretion stimulation [7]: 0.1% (inactive)
- inhibition of viability [8]: -4% (inactive)
- viability decrease (inhibition) [9]: -14.6% (inactive)
- viability decrease (inhibition) [10]: -3.7% (inactive)
- red/green cell ratio (normalised) [11]: 1.1 (inactive)
- normalised cell number [11, 19]: 0.84
- normalised cell number [11, 20]: 0.92
- z-score [13, 21]: -0.35 (inactive) and -0.388 (inactive) and -0.264 (inactive)
- z-score [13, 22]: -0.247 and -0.0924 and -0.396
- remaining NAD [14]: 10 nM (inactive)
- z-score [16]: 0.82 (inactive) and 0.285 (inactive)

Compound: CCC(COC(=O)c1cc(OC)c(OC)c(OC)c1)(c1ccccc1)N(C)C (configuration not stated)
- parasite load remaining [2]: 36% (inactive)
- viability [2]: 62.6%
- nuclear beta-catenin stimulation ([3]; at 10 µM): 5.9% (inactive)
- nuclear beta-catenin stimulation ([3]; stimulation, at 2 µM): 1.2%
- insulin secretion stimulation [4]: 2.2% (inactive)
- viability decrease [5]: 49% (inactive)
- tube area decrease [6]: 19.3% (inactive)
- GLP1 secretion stimulation [7]: 5.8% (inactive)
- inhibition of viability [8]: 64.3% (active)
- viability decrease (inhibition) [9]: 22.7% (inactive)
- viability decrease (inhibition) [10]: 20.6% (inactive)
- red/green cell ratio (normalised) [11]: 1 (inactive)
- normalised cell number [11, 19]: 1.04
- normalised cell number [11, 20]: 1.04
- activity remaining [12]: 102% (inactive)
- fold change ([17]; stronger effect = lower value): 0.96 (inactive) and 0.993 (inactive)
- fold change [17, 23]: 0.946 and 0.715
- cell count [17, 24]: 9130 and 7380
- cell count [17, 25]: 9520 and 7430
- z-score [13, 21]: -0.0948 (inactive) and -0.436 (inactive)
- z-score [13, 22]: -0.0807 and -0.229
- remaining NAD [14]: 10 nM (inactive)
- luciferase signal [15]: 28 AU (inactive)
- z-score [16]: -1.25 (inactive)

Compound: Clc1ccc(C(c2ccc(Cl)cc2)C(Cl)(Cl)Cl)cc1
- nuclear beta-catenin stimulation ([3]; at 10 µM): 0.9% (inactive)
- nuclear beta-catenin stimulation ([3]; stimulation, at 2 µM): -0.7%
- insulin secretion stimulation [4]: 2.7% (inactive)
- viability decrease [5]: 94.4% (active)
- tube area decrease [6]: 18.6% (inactive)
- GLP1 secretion stimulation [7]: 2.8% (inactive)
- inhibition of viability [8]: 73.4% (active)
- viability decrease (inhibition) [9]: 124% (active)
- viability decrease (inhibition) [10]: 84.5% (active)
- inhibition [18]: 4.6% (inactive)
- luciferase signal [15]: 48 AU (inactive)

Compound: CN(C)C(=O)Oc1cc(OC(=O)N(C)C)cc(C(O)CNC(C)(C)C)c1 (configuration not stated)
- survival [1]: 12.5 (inactive)
- parasite load remaining [2]: 140% (inactive) and 77.2% (inactive) and 45.2% (inactive)
- viability [2]: 97.8% and 75.7% and 103%
- nuclear beta-catenin stimulation ([3]; at 10 µM): 0.1% (inactive)
- nuclear beta-catenin stimulation ([3]; stimulation, at 2 µM): 4.2%
- insulin secretion stimulation [4]: 0.9% (inactive)
- viability decrease [5]: -5.7% (inactive)
- tube area decrease [6]: -4% (inactive)
- GLP1 secretion stimulation [7]: 12.7% (inactive)
- inhibition of viability [8]: -0.23% (inactive)
- viability decrease (inhibition) [9]: -17% (inactive)
- viability decrease (inhibition) [10]: -13% (inactive)
- red/green cell ratio (normalised) [11]: 0.71 (inactive)
- normalised cell number [11, 19]: 1.3
- normalised cell number [11, 20]: 0.92
- activity remaining [12]: 118% (inactive)
- fold change ([17]; stronger effect = lower value): 0.804 (inactive) and 0.911 (inactive) and 0.913 (inactive)
- fold change [17, 23]: 1.26 and 0.519 and 1.12
- cell count [17, 24]: 8290 and 8600 and 10000
- cell count [17, 25]: 10300 and 9440 and 11000
- z-score [13, 21]: -0.119 (inactive) and 0.142 (inactive) and -0.358 (inactive)
- z-score [13, 22]: -0.285 and -0.41 and -0.25
- remaining NAD [14]: 10 nM (inactive)
- luciferase signal [15]: 80 AU (inactive)
- z-score [16]: 0.805 (inactive)

Compound: CN1CCN(C(=O)O[C@H]2c3nccnc3C(=O)N2c2ccc(Cl)cn2)CC1
- parasite load remaining [2]: 62.4% (inactive)
- viability [2]: 93.7%
- nuclear beta-catenin stimulation ([3]; at 10 µM): -0.9% (inactive)
- nuclear beta-catenin stimulation ([3]; stimulation, at 2 µM): -0.8%
- insulin secretion stimulation [4]: 2.3% (inactive)
- viability decrease [5]: 2.2% (inactive)
- tube area decrease [6]: -7.8% (inactive)
- GLP1 secretion stimulation [7]: -0.8% (inactive)
- inhibition of viability [8]: -1.1% (inactive)
- viability decrease (inhibition) [9]: 5.5% (inactive)
- viability decrease (inhibition) [10]: -2.6% (inactive)
- red/green cell ratio (normalised) [11]: 0.85 (inactive)
- normalised cell number [11, 19]: 1.07
- normalised cell number [11, 20]: 0.91
- activity remaining [12]: 110% (inactive)
- fold change ([17]; stronger effect = lower value): 0.943 (inactive) and 0.981 (inactive)
- fold change [17, 23]: 1.01 and 4.25
- cell count [17, 24]: 9050 and 10100
- cell count [17, 25]: 9590 and 10300
- remaining NAD [14]: 10 nM (inactive)
- luciferase signal [15]: 40 AU (inactive)
- z-score [16]: 0.52 (inactive)

Compound: O=C(N/N=C/c1ccc([N+](=O)[O-])o1)c1cc([N+](=O)[O-])cc([N+](=O)[O-])c1O
- nuclear beta-catenin stimulation ([3]; at 10 µM): 0.7% (inactive)
- nuclear beta-catenin stimulation ([3]; stimulation, at 2 µM): 1.8%
- insulin secretion stimulation [4]: 1.3% (inactive)
- viability decrease [5]: 79.6% (active)
- tube area decrease [6]: -13.6% (inactive)
- GLP1 secretion stimulation [7]: 1% (inactive)
- inhibition of viability [8]: 29.8% (inactive)
- viability decrease (inhibition) [9]: 25.2% (inactive)
- viability decrease (inhibition) [10]: 4.8% (inactive)
- red/green cell ratio (normalised) [11]: 1.05 (inactive)
- normalised cell number [11, 19]: 1.03
- normalised cell number [11, 20]: 1.08
- fold change ([17]; stronger effect = lower value): 0.946 (inactive)
- fold change [17, 23]: 1.02
- cell count [17, 24]: 8410
- cell count [17, 25]: 8890

Compound: Oc1cc(Cl)ccc1Oc1ccc(Cl)cc1Cl
- parasite load remaining [2]: -1.97% (inactive) and 16.2% (inactive)
- viability [2]: 75.8% and 88.8%
- nuclear beta-catenin stimulation ([3]; at 10 µM): 1.1% (inactive)
- nuclear beta-catenin stimulation ([3]; stimulation, at 2 µM): 0.7%
- insulin secretion stimulation [4]: 1.4% (inactive)
- viability decrease [5]: 48.8% (inactive)
- tube area decrease [6]: 104% (active)
- GLP1 secretion stimulation [7]: 26.8% (active)
- inhibition of viability [8]: 95% (active)
- viability decrease (inhibition) [9]: 112% (active)
- viability decrease (inhibition) [10]: 51.4% (active)
- red/green cell ratio (normalised) [11]: 0.82 (inactive)
- normalised cell number [11, 19]: 1.03
- normalised cell number [11, 20]: 0.84
- activity remaining [12]: 106% (inactive)
- fold change ([17]; stronger effect = lower value): 1.03 (inactive) and 0.888 (inactive)
- fold change [17, 23]: 2.38 and 7.01
- cell count [17, 24]: 7170 and 12100
- cell count [17, 25]: 6950 and 13600
- z-score [13, 21]: -0.777 (inactive)
- z-score [13, 22]: -0.145
- remaining NAD [14]: 10 nM (inactive)
- luciferase signal [15]: 48 AU (inactive)
- z-score [16]: -1.48 (inactive)
